Results on 40 compounds are retold here after PubChem BioAssay (EPA / NIEHS).

Records with an inconclusive call do not appear. Calls of active or inactive are those of the source. The calls were made as follows: active = hit-call score of the fitted dose curve at least 0.9, where 1 is the maximum; inconclusive = response in the unintended direction; inactive = score below 0.9.

Chain of Nuclear receptor subfamily 1 group I member 2 (Homo sapiens) (O75469 whole entry, looked up): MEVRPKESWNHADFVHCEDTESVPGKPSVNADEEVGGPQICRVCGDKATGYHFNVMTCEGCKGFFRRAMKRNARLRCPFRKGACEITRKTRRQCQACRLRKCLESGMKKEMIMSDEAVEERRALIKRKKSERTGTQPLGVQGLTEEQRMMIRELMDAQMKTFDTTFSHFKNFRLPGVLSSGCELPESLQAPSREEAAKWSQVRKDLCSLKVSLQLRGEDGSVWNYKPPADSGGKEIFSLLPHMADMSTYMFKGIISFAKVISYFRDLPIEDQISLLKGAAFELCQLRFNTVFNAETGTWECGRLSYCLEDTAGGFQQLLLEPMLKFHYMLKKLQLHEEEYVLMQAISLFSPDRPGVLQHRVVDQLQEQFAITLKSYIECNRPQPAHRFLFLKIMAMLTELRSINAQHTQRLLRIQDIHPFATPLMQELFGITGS

The test addresses Nuclear receptor subfamily 1 group I member 2 (Homo sapiens) (UniProt O75469). In words: ATG_PXR_TRANS: Attagene TRANS-FACTORIAL HepG2 Assay for human Pregnane X Receptor (PXR) (AID 2283008). As for the experimental part:
ATG_TRANS is a cell-based, multiplexed-readout assay that uses HepG2, a human liver cell line, with measurements taken at 24 hours after chemical dosing in a 24-well plate.ATG_PXR_TRANS is one of 30 assay component(s) measured or calculated from the ATG_TRANS assay. It is designed to make measurements of mRNA induction, a form of inducible reporter, as detected with fluorescence intensity signals by Reverse transcription polymerase chain reaction (RT-PCR) and Capillary electrophoresis technology.Data from the assay component ATG_PXR_TRANS was analyzed into 1 assay endpoint. This assay endpoint, ATG_PXR_TRANS, was analyzed in the positive analysis fitting direction relative to DMSO as the negative control and baseline of activity. Using a type of inducible reporter, measures of mRNA for gain-of-signal activity can be used to understand the reporter gene at the transcription factor-level as they relate to the gene NR1I2. Furthermore, this assay endpoint can be referred to as a primary readout, because this assay has produced multiple assay endpoints where this one serves a reporter gene function. To generalize the intended target to other relatable targets, this assay endpoint is annotated to the nuclear receptor intended target family, where the subfamily is non-steroidal.
Human liver HepG2 cells are transiently transfected with multiple reporter transcription units (MRTUs) in 6-well plates using FuGene 6 reagent (Roche; 3 ml FuGene/1 mg DNA). The MRTU constructs are regulated by a cis-regulating element (promoter). […] A major difference between the CIS and TRANS system is that in CIS activities of endogenous TFs are measured, whereas the TRANS assay evaluates changes in activities of exogenous, chimeric NR-Gal4 proteins. […] At the end of 24 hour incubation, total RNA was isolated using TriZol reagent (Invitrogen). The isolated RNA is then reverse-transcribed using oligo(dT) primer and Mo-MLV reverse transcriptase (Invitrogen) with DNAse I (Ambion) treatment for 30 min. The one-tenth of the produced cDNA was amplified by PCR using Taq DNA polymerase (Invitrogen) and two reporter sequence-specific primers. The PCR products were fluorescently labeled by primer extension with 6-arboxyfluorescein (6-FAM) 5'-labeled reporter sequence-specific primer (2 min at 95 C, 20 s at 68 C and 10 min at 72 C) and these products were digested with 5U of HpaI (New England Biolabs) for 2h at 37 C. The fragments were purified using Qiaquick PCR columns (Qiagen), analyzed on an ABI 3130xL genetic analyzer (Applied Biosystems) with peak positions identified by using a set of X-rhodamine (ROX)-labeled MapMarker1000 molecular weight standards (BioVentures). The raw capillary electrophoresis data was processed using Attagraph software (Attagene).
For the compound `CC(C)CCCCCCCCCCCCCCC(=O)O`, the call was inactive.
The same measure, in the same setting: for `CCCSc1ccc2nc(NC(=O)OC)[nH]c2c1` the value was “inactive”.
Same read-out and setting: with `CCc1ccc(O)c(OC)c1` the entry was “inactive”.
Regarding `O=C1OC2(c3ccccc31)c1ccc(O)c(Br)c1Oc1c2ccc(O)c1Br`, the AC50 was 57 µM (active).
Turning to `Nc1ccccc1[N+](=O)[O-]`, the compound was classed as inactive.
Still for that read-out and setting: with `c1ccc2[nH]cnc2c1` the entry was “inactive”; with `O=C(c1ccccc1)C(O)c1ccccc1` (stereo not given), “inactive”.
Turning to `CCOc1ccc(N=Nc2ccc(C=Cc3ccc(N=Nc4ccc(OCC)cc4)cc3S(=O)(=O)O)c(S(=O)(=O)O)c2)cc1`, the outcome was inactive.
Still for that read-out and setting: for `CCCCCCCCc1ccc(S(=O)(=O)O)cc1` the value was “inactive”.
As for `CCCOC(=O)c1c(Cl)c(Cl)c(Cl)c(Cl)c1C(=O)OCCC`, the AC50 was 4.24 µM (active).
Take `CS(=O)(=O)c1ccc(C2=C(c3ccccc3)C(=O)OC2)cc1`: the compound was classed as inactive.
Take `O=CCc1ccccc1`: the AC50 was 13.1 µM (active).
As to `c1ccc(Oc2ccccc2)cc1`, the compound was classed as inactive.
For the compound `CCCCCCC(CO)CCCC` (stereo not given), the compound was classed as inactive.
The same measure, in the same setting: for `CCCCCCCCCC(=O)OC` the value was “inactive”.
Take `CSc1c(Cl)c(Cl)c(Cl)c(Cl)c1Cl`: the AC50 was 8.95 µM (active).
For `CC1=NN(c2ccc(S(=O)(=O)O)cc2)C(=O)C1`, the compound was classed as inactive.
Same read-out and setting: for `C=C(CC(=O)O)C(=O)O` the value was “inactive”; for `COC(CC(C)CCCC(C)(C)O)OC` (stereo not given), “inactive”; for `CCCCCCCCSCCO`, “inactive”.
On the same count and under the same terms, for `CCCCC(CC)COC(C)=O` (stereo not given) the value was “inactive”.
Still for that read-out and setting: with `COC(C)(C)CCCC(C)CC=O` (stereo not given) the entry was “inactive”; with `COc1cccc(OC)c1O`, “inactive”.
On to `CCC(C)c1cc([N+](=O)[O-])cc([N+](=O)[O-])c1OC(=O)OC(C)C` (stereo not given), for which the AC50 is 1.58 µM (active).
On to `C[Si]1(C)O[Si](C)(C)O[Si](C)(C)O1`, for which the result was inactive.
In the case of `OCc1cccc(Oc2ccccc2)c1`, the compound was classed as inactive.
As to `COC(=O)c1ccc(C)cc1C1=NC(C)(C(C)C)C(=O)N1` (stereo not given) (tested in a mixture with another compound), the compound was classed as inactive.
Consider `CCCCC(CC)COC(=O)c1ccc(O)cc1` (stereo not given), for which the AC50 is 20.7 µM (active).
Consider `C=CCCC(=O)/C=C/C1C(C)=CCCC1(C)C` (stereo not given), for which the AC50 is 2.37 µM (active).
Turning to `COC(=O)c1ccc(OC)cc1`, the compound was called inactive.
For the compound `C=Cc1ccncc1`, the compound was called inactive.
As to `CCCCC1CCC(O)CC1` (stereo not given), the result was inactive.
Still for that read-out and setting: for `CCOC(=O)CC(C)O` (stereo not given) the value was “inactive”.
As to `CN(c1nccc(=O)[nH]1)C1CCN(c2nc3ccccc3n2Cc2ccc(F)cc2)CC1`, the compound was classed as inactive.
Take `CN(C)C(=S)SC(=S)N(C)C`: the compound was classed as inactive.
For `N#Cc1ccc(CC(=O)c2cccc(C(F)(F)F)c2)cc1`, the AC50 was 5.99 µM (active).
`CCCCCCCC(=O)OCCCCCC`: the call was inactive.
Still for that read-out and setting: for `OC[C@H]1O[C@@H](Oc2ccc(O)cc2)[C@H](O)[C@@H](O)[C@@H]1O` the value was “inactive”.
On to `CC(C)C[C@H](NC(=O)OCC1c2ccccc2-c2ccccc21)C(=O)O`, for which the AC50 was 12.5 µM (active).
Regarding `CCC1CCCCC1`, the compound was classed as inactive.

As usually defined, the AC50 is the concentration at which the activity in the assay is half-maximal.
